# Test results from ChEMBL document CHEMBL4513142, “CO-ADD screening of Indiana University - Purdue University Indianapolis (USA) compounds”.
# “And” between values parts separate entries of the source, which are not always exact repeats. Identical values can stand only once. Measured potencies and affinities stand elsewhere.
# Columns and labels:
# [1] = tested on: Staphylococcus aureus; conditions: Concentration 32 ug.mL-1, ASSAY_TEST Inhibition of Bacterial Growth, detection method Absorption (OD600), MEDIA CAMHB, plate type 384well, NBS, CORNING #3640, time 18 hr
# [2] = tested on: Escherichia coli; conditions: Concentration 32 ug.mL-1, ASSAY_TEST Inhibition of Bacterial Growth, detection method Absorption (OD600), MEDIA CAMHB, plate type 384well, NBS, CORNING #3640, time 18 hr
compound,measurement,setting,value
NC(=O)[C@H](Cc1ccccc1)NC(=O)c1cccnc1,Inhibition,[1]; 32 ug/mL,29.26% and 26.43%
same,Inhibition,[2]; 32 ug/mL,20.31% and 18.99%
Cc1ccc(C(=O)NC(Cc2ccccc2C#N)C(=O)O)cc1 (stereo not given),Inhibition,[1]; 32 ug/mL,24.12% and 21.1%
same,Inhibition,[2]; 32 ug/mL,12.75% and 9.35%
CCCNC(=O)C(Cc1ccccc1)NC(=O)c1ccc(F)cc1 (stereo not given),Inhibition,[1],30.52%
same,Inhibition,[2],11.25%
NC(=O)[C@@H]1CCCN1C(=O)c1ccccn1,Inhibition,[1]; 32 ug/mL,30.13% and 31.7%
same,Inhibition,[2]; 32 ug/mL,20.95% and 16.57%
NC(=O)[C@H](Cc1ccccc1)NC(=O)c1c(F)c(F)c(F)c(F)c1F,Inhibition,[1]; 32 ug/mL,22.06% and 27.14%
same,Inhibition,[2]; 32 ug/mL,6.54% and 12.4%
NC(Cc1ccc(F)cc1)C(=O)O.O=C(O)C(F)(F)F (stereo not given),Inhibition,[1]; 32 ug/mL,15.79% and -3.39%
same,Inhibition,[2]; 32 ug/mL,9.45% and 2%
[C-]#[N+]c1ccc(C(=O)NC(CC#C)C(=O)NCCC)cc1 (stereo not given),Inhibition,[1],27.84%
same,Inhibition,[2],17.34%
Cc1ccc(C(=O)NC(Cc2cc(F)c(F)cc2F)C(=O)O)cc1 (stereo not given),Inhibition,[1]; 32 ug/mL,24.46% and 19.13%
same,Inhibition,[2]; 32 ug/mL,4.35% and 11.7%
NC(Cc1ccccc1I)C(=O)O.O=C(O)C(F)(F)F (stereo not given),Inhibition,[1]; 32 ug/mL,9.99% and 15.72%
same,Inhibition,[2]; 32 ug/mL,13.12% and 15.99%
NC(Cc1ccc(F)c(F)c1)C(=O)O.O=C(O)C(F)(F)F (stereo not given),Inhibition,[1]; 32 ug/mL,14.42% and 15.4%
same,Inhibition,[2]; 32 ug/mL,15.3% and 11.55%
[C-]#[N+]c1ccc(C(=O)NC(Cc2ccc(F)cc2)C(=O)NCCC)cc1 (stereo not given),Inhibition,[1],26.08%
same,Inhibition,[2],15%
CC(C)C[C@H](NC(=O)c1cccnc1)C(N)=O,Inhibition,[1]; 32 ug/mL,11.42% and -3.35%
same,Inhibition,[2]; 32 ug/mL,-6.61% and -6.83%
[C-]#[N+]c1ccc(C(=O)NC(Cc2ccc(C(F)(F)F)cc2)C(=O)NCCC)cc1 (stereo not given),Inhibition,[1],24.86%
same,Inhibition,[2],13.88%
O=C(N[C@@H](Cc1ccccc1)C(=O)O)C1CCCCC1,Inhibition,[1]; 32 ug/mL,12.87% and 13.13%
same,Inhibition,[2]; 32 ug/mL,2.23% and -1.68%
CCCNC(=O)C(Cc1ccc(F)cc1)NC(=O)c1ccccc1 (stereo not given),Inhibition,[1],25.83%
same,Inhibition,[2],9.01%
NC(Cc1cccc(F)c1)C(=O)O.O=C(O)C(F)(F)F (stereo not given),Inhibition,[1]; 32 ug/mL,11.07% and 11.98%
same,Inhibition,[2]; 32 ug/mL,9.03% and 16.34%
O=C(NC(CCCc1ccccc1)C(=O)O)c1cccc2ccccc12 (stereo not given),Inhibition,[1]; 32 ug/mL,21.08% and 19.14%
C[C@H](NC(=O)c1ccccc1Cl)C(=O)O,Inhibition,[1]; 32 ug/mL,13.46% and 14.36%
same,Inhibition,[2]; 32 ug/mL,2.9% and -3.06%
[C-]#[N+]c1ccc(C(=O)NC(Cc2ccccc2F)C(=O)NCCC)cc1 (stereo not given),Inhibition,[1],22.89%
same,Inhibition,[2],11.79%
CCCNC(=O)C(Cc1ccccc1C)NC(=O)c1ccc(C(F)(F)F)cc1 (stereo not given),Inhibition,[1],28.42%
same,Inhibition,[2],15.38%
[C-]#[N+]c1ccc(C(=O)NC(CC=C)C(=O)NCCC)cc1 (stereo not given),Inhibition,[1],14.2%
same,Inhibition,[2],6.66%
NC(Cc1ccccc1F)C(=O)O.O=C(O)C(F)(F)F (stereo not given),Inhibition,[1]; 32 ug/mL,11.55% and 11.5%
same,Inhibition,[2]; 32 ug/mL,17.44% and 15.69%
O=C(NC(Cc1ccc(Cl)nc1)C(=O)O)c1ccccc1 (stereo not given),Inhibition,[1]; 32 ug/mL,22.85% and 23.42%
same,Inhibition,[2]; 32 ug/mL,9.12% and 5.81%
[C-]#[N+]c1ccc(C(=O)NC(CC)C(=O)NCCC)cc1 (stereo not given),Inhibition,[1],19.19%
same,Inhibition,[2],3.26%
O=C(Cc1cccc(Br)c1)N[C@@H](Cc1ccccc1)C(=O)O,Inhibition,[1]; 32 ug/mL,8.37% and -0.37%
same,Inhibition,[2]; 32 ug/mL,5.53% and 8.68%
COc1cc(C(=O)N[C@@H](CC(C)C)C(=O)O)ccc1O,Inhibition,[1]; 32 ug/mL,20.35% and 19.19%
same,Inhibition,[2]; 32 ug/mL,10.4% and 9.74%
CCCNC(=O)C(Cc1ccccc1)NC(=O)Cc1ccccc1 (stereo not given),Inhibition,[1],29.57%
same,Inhibition,[2],14.02%
CC(C)[C@H](NC(=O)c1cccc(C(F)(F)F)c1)C(=O)O,Inhibition,[1]; 32 ug/mL,19.09% and 11.5%
same,Inhibition,[2]; 32 ug/mL,0.57% and -0.75%
